Data from ChEMBL document CHEMBL3988442, “University of Dundee, Small-Polar-MMV Screening Library” (2021).

What follows are compounds tested against T1, Aspartate--tRNA(Asp/Asn) ligase (Mycobacterium tuberculosis (strain ATCC 25618 / H37Rv)) (UniProt P9WFW3) (assay: Assay for Asp RNA synthetase-1 from Mycobacterium tuberculosis). Settings: 30 µM.
T1 sequence (whole entry): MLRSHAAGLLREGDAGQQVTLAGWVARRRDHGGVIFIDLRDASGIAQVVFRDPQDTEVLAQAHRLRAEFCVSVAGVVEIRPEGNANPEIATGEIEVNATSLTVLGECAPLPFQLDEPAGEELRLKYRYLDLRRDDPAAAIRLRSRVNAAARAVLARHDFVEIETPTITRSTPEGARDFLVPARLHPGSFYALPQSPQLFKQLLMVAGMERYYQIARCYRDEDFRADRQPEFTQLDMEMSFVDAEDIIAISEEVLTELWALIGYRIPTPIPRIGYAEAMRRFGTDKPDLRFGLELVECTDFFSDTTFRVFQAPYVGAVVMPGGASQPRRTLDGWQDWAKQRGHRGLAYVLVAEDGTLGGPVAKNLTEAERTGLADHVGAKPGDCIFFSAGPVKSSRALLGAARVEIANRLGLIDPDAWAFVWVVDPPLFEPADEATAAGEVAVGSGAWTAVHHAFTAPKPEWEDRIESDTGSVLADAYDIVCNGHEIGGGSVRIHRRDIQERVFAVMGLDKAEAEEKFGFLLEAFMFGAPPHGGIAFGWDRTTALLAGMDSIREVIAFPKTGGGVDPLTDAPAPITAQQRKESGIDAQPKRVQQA
Assay type: functional
Set-up: scale not given: direction of the effect not stated beside the values
Compound `CCCc1cc(CNC(=O)C2CCOc3ccccc3C2)on1` (stereo not given) has a Percent Effect of 2.59%.
In the case of `Cc1ccc(C(=O)NC(CN2CCCC2=O)c2ccccc2)c(=O)[nH]1` (stereo not given), the Percent Effect is reported as -6.44%.
`O=C(c1ccnnc1)N1CCN2C[C@H](Oc3cccc(F)c3)C[C@H]2C1` was tested, and the Percent Effect was -0.611%.
`Cc1ccc(N2CCCC(NCc3nc(C)c(C)o3)C2)nn1` (stereo not given) gave a Percent Effect of -0.975%.
`Cc1ccn(-c2ccccc2NCc2ncc[nH]2)n1` showed a Percent Effect of -0.604%.
In the case of `Cc1occc1C(=O)N1CCC2(CCC2NC(=O)c2ccn(C)c2)CC1` (stereo not given), the Percent Effect is reported as -3.29%.
`CCc1n[nH]c(C2CN(C(=O)c3cc4c(s3)CCCC4)CCO2)n1` (stereo not given) gave a Percent Effect of -1.69%.
With `Cc1nc(C)n(CC2CN(c3ncnc4[nH]ccc34)CCO2)n1` (stereo not given) the Percent Effect was 0.364%.
With `CC(C)c1nc2n(n1)CC(NCc1ccncc1)CC2` (stereo not given) the Percent Effect was -2.1%.
With `CN(C)C(=O)N1C[C@@H]2CCCO[C@@H]2[C@H](N(C)Cc2ccco2)C1` the Percent Effect was -1.32%.
Compound `CC(C)c1nc(CN(C)C2CCN(CC(F)(F)F)C2)no1` (stereo not given) has a Percent Effect of 8.54%.
Work on `CC(=O)c1cccc(OCCCC(=O)N(C)CCc2ccncc2)c1` yielded a Percent Effect of -0.591%.
With `CC(C)c1ncc2c(n1)CN(Cc1cccc(OCC(N)=O)c1)CC2` the Percent Effect was 3.81%.
With `Cc1nc(CNC(=O)NCC(O)c2cccc(Cl)c2)cs1` (stereo not given) the Percent Effect was 1.01%.
`CNC(=O)[C@H]1CCS(=O)(=O)[C@@H]2CN(Cc3ccc(OC)cc3)C[C@H]12` was tested, and the Percent Effect was -0.605%.
With `O=C(CCC1CCCC1)NCCn1nc(C2CCNC2)c2nccnc21` (stereo not given) the Percent Effect was 1.74%.
For `O=C(NCCc1cccnc1)N1CCCC1c1ccsc1` (stereo not given), the Percent Effect was -2.72%.
Work on `O=C(NCc1ccccc1-n1cccn1)N1CCN2CCCCC2C1` (stereo not given) yielded a Percent Effect of -6.8%.
With `CCc1cnc(CN(C(C)=O)C2CCN(CCS(C)(=O)=O)C2)o1` (stereo not given) the Percent Effect was -3.9%.
`Cc1noc(C2CCN(C(=O)c3c(C)noc3C)CC2)n1` gave a Percent Effect of 0.55%.

What follows are compounds tested against Shiga toxin 2 (Escherichia coli O157:H7) (UniProt P09385+P09386) (assay: E. coli 0.157:H7 Shiga Toxin SOP - stx2 screening assay). Settings: 30 µM.
Assay type: functional
Set-up: scale not given: direction of the effect not stated beside the values
`NC(=O)C1CN(C(=O)Nc2cc(Cl)cc(Cl)c2)CCO1` (stereo not given) was tested, and the Percent Effect was 8.74%.
`COc1c(C(=O)NCc2cccnc2)nnn1Cc1ccc(C)cc1` gave a Percent Effect of -4.95%.
Work on `CC(C1CC1)N(C)C(=O)c1cnc(-c2ccc3c(c2)OCO3)s1` (stereo not given) yielded a Percent Effect of -42.7%.
`Cc1ccccc1[C@@H]1CN(C(=O)c2ccc3[nH]nnc3c2)C[C@H]1C(=O)O` was tested, and the Percent Effect was -15.8%.
Work on `O=C(NCCCn1cncn1)N1CCCC(N2CCCC2)C1` (stereo not given) yielded a Percent Effect of 0.153%.
`CCn1ccnc1CN1CCN(CC(=O)NC(C)(C#N)C2CC2)CC1` (stereo not given) showed a Percent Effect of 27.2%.
`c1csc(-c2nc(CN3CCOC(Cn4cncn4)C3)cs2)c1` (stereo not given) gave a Percent Effect of 31.4%.
`COCCC(=O)N1CC2(CCN(Cc3ccoc3)C2)C1` showed a Percent Effect of -19.5%.
Compound `CC(COc1ccc(F)cc1F)NC(=O)NCCN1CCOCC1` (stereo not given) has a Percent Effect of -3.82%.
`c1ccc(-c2cnc(CNCC3CCCN3c3cccnn3)o2)cc1` (stereo not given) showed a Percent Effect of 11.4%.
`COc1cc(C)nc(N2CCN(C(=O)CNC(C)(C)C)CC2)n1` showed a Percent Effect of -32.2%.
`Cc1noc(C)c1C(=O)NCC(C)N(C)C` (stereo not given) was tested, and the Percent Effect was 30.6%.
In the case of `Cc1cc(C)n(CC2CN(CCOc3cccc(F)c3)CCO2)n1` (stereo not given), the Percent Effect is reported as 36.7%.
Work on `CC(Nc1cccc(CN2CCOC2=O)c1)C(=O)Nc1ccccc1F` (stereo not given) yielded a Percent Effect of -24.4%.
`O=C(NCC1CCN(Cc2ccsc2)CC1)NC1CC1` gave a Percent Effect of -10.9%.
Work on `Cc1cc(C)c(OCC(=O)NS(=O)(=O)c2cccnc2)c(C)c1` yielded a Percent Effect of -1.8%.
For `Cc1cccn2c(=O)cc(OC(=O)c3ccccc3)nc12`, the Percent Effect was -13.3%.
In the case of `COc1ccc(OC)c(CNCCc2cc(F)cc3c2OCOC3)c1`, the Percent Effect is reported as 7.51%.
`Cc1ccccc1C(=O)NCc1ccc(N2CCNC(=O)C2)cc1` gave a Percent Effect of -90.8%.
With `Cc1nc(CC(=O)N2CCCCC2c2ccn3ccnc3n2)cs1` (stereo not given) the Percent Effect was 4.13%.
`CCCc1cc(CNC(=O)C2CCOc3ccccc3C2)on1` (stereo not given) showed a Percent Effect of 17.5%.
Compound `Cc1ccc(C(=O)NC(CN2CCCC2=O)c2ccccc2)c(=O)[nH]1` (stereo not given) has a Percent Effect of 2.19%.
With `O=C(c1ccnnc1)N1CCN2C[C@H](Oc3cccc(F)c3)C[C@H]2C1` the Percent Effect was -1.95%.
`Cc1ccc(N2CCCC(NCc3nc(C)c(C)o3)C2)nn1` (stereo not given) showed a Percent Effect of -14.9%.
`Cc1ccn(-c2ccccc2NCc2ncc[nH]2)n1` gave a Percent Effect of -13.8%.
With `Cc1occc1C(=O)N1CCC2(CCC2NC(=O)c2ccn(C)c2)CC1` (stereo not given) the Percent Effect was 13.8%.
With `CCc1n[nH]c(C2CN(C(=O)c3cc4c(s3)CCCC4)CCO2)n1` (stereo not given) the Percent Effect was 4.53%.
`Cc1nc(C)n(CC2CN(c3ncnc4[nH]ccc34)CCO2)n1` (stereo not given) gave a Percent Effect of -9.54%.
`CC(C)c1nc2n(n1)CC(NCc1ccncc1)CC2` (stereo not given) gave a Percent Effect of -1.1%.
Work on `CN(C)C(=O)N1C[C@@H]2CCCO[C@@H]2[C@H](N(C)Cc2ccco2)C1` yielded a Percent Effect of -18.8%.
`CC(C)c1nc(CN(C)C2CCN(CC(F)(F)F)C2)no1` (stereo not given) showed a Percent Effect of -4.21%.
`CC(=O)c1cccc(OCCCC(=O)N(C)CCc2ccncc2)c1` showed a Percent Effect of -45.6%.
With `CC(C)c1ncc2c(n1)CN(Cc1cccc(OCC(N)=O)c1)CC2` the Percent Effect was 12.8%.
With `Cc1nc(CNC(=O)NCC(O)c2cccc(Cl)c2)cs1` (stereo not given) the Percent Effect was -16.9%.
Work on `CNC(=O)[C@H]1CCS(=O)(=O)[C@@H]2CN(Cc3ccc(OC)cc3)C[C@H]12` yielded a Percent Effect of 3.61%.
With `O=C(CCC1CCCC1)NCCn1nc(C2CCNC2)c2nccnc21` (stereo not given) the Percent Effect was -35.4%.
`O=C(NCCc1cccnc1)N1CCCC1c1ccsc1` (stereo not given) gave a Percent Effect of 1.93%.
In the case of `O=C(NCc1ccccc1-n1cccn1)N1CCN2CCCCC2C1` (stereo not given), the Percent Effect is reported as 3.68%.
Compound `CCc1cnc(CN(C(C)=O)C2CCN(CCS(C)(=O)=O)C2)o1` (stereo not given) has a Percent Effect of -0.798%.
With `Cc1noc(C2CCN(C(=O)c3c(C)noc3C)CC2)n1` the Percent Effect was -6.04%.
